Measured values published in PubChem BioAssay (NCI).
This is part of a sample that, as a whole, favours compounds with a hit. Of some 83,000 tested, about 20% had one in any assay.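 The test compound was applied at a single concentration to cells in 96-well plates for 48 hours, and percent growth was recorded.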

Experiments:
Test in all cases: NCI-60 one-dose screen, 48 h (100 = growth as untreated, 0 = no growth, -100 = all killed)
Conditions in all cases: 10 µM unless noted; active = growth percent below 10; inactive = the rest
[1] = system: T-47D breast
[2] = system: BT-549 breast
[3] = system: MDA-MB-435 melanoma
[4] = system: SW-620 colon
[5] = system: MCF7 breast
[6] = system: HCT-116 colon
[7] = system: HCC-2998 colon
[8] = system: KM12 colon

Measured: growth

CCOC(=O)C(=O)CC(=O)c1ccccc1
inactive: [1] 105% | [2] 109% | [3] 106% | [4] 98.4% | [5] 96.7% | [6] 97.9% | [7] 101% | [8] 96.3%

CCCCOC(=O)c1ccccc1O
inactive: [1] 107% | [2] 109% | [3] 97.5% | [4] 101% | [5] 98% | [6] 109% | [7] 122% | [8] 106%

CC1(C)OC(=O)CC1=O
inactive: [1] 82% | [2] 98.1% | [3] 104% | [4] 100% | [5] 99.3% | [6] 103% | [7] 100% | [8] 102%

CCC(=O)Oc1c(C)cc(O)c2ccccc12
inactive: [1] 79.5% | [2] 82.1% | [3] 95.7% | [4] 103% | [5] 93.3% | [6] 70% | [7] 106% | [8] 88.6%

C/C(O)=C(/C=N/C(=S)Nc1ccccc1)C(=O)Nc1ccccc1C
inactive: [1] 79.6% | [2] 107% | [3] 111% | [4] 106% | [5] 94.9% | [6] 109% | [7] 109% | [8] 100%

C=CC1=NC(C)(C)CC(C)O1 (stereo unspecified)
inactive: [1] 92.2% | [2] 109% | [3] 94.7% | [4] 104% | [5] 93.4% | [6] 107% | [7] 110% | [8] 109%

C=CCOc1ccc(Cl)cc1Cl
inactive: [1] 103% | [2] 101% | [3] 102% | [4] 107% | [5] 105% | [6] 104% | [7] 114% | [8] 109%

CCOC(=O)/C(C#N)=C\c1c[nH]c2ccccc12
inactive: [1] 86.5% | [2] 129% | [3] 113% | [4] 115% | [5] 77% | [6] 100% | [7] 108% | [8] 109%

Nc1ccn(C2OC(CO)C(O)C2F)c(=O)n1 (stereo unspecified)
inactive: [1] 94.1% | [2] 93.9% | [3] 78.4% | [4] 67.7% | [5] 46.7% | [6] 49.2% | [7] 49.7% | [8] 89.6%

Nc1ncnc(Nc2ccc(C(F)(F)F)cc2)n1
inactive: [1] 96.8% | [2] 98.2% | [3] 99.9% | [4] 109% | [5] 96.6% | [6] 95.3% | [7] 101% | [8] 105%

CCCCCC#CC(=O)O
inactive: [1] 85.2% | [2] 64.1% | [3] 107% | [4] 104% | [5] 95.4% | [6] 112% | [7] 113% | [8] 121%

CN(C)c1ncnc2c1cnn2C
inactive: [1] 88.2% | [2] 99.9% | [3] 103% | [4] 98.7% | [5] 94% | [6] 105% | [7] 98% | [8] 104%

CCNc1ncnc2[nH]ncc12
inactive: [1] 103% | [2] 84.3% | [3] 102% | [4] 99.2% | [5] 93.3% | [6] 105% | [7] 106% | [8] 103%

O=[N+]([O-])c1ccc2[nH]c(=S)n(/C=C(/c3ccc(Cl)cc3Cl)S(=O)(=O)Cc3ccc(Cl)cc3Cl)c2c1
inactive: [1] 90.2% | [2] 93.9% | [3] 103% | [4] 114% | [5] 87.8% | [6] 82.8% | [7] 105% | [8] 108%

Cn1/c(=N\N=C\c2ccccc2OCCO)sc2ccccc21
inactive: [1] 79.3% | [2] 102% | [3] 107% | [4] 109% | [5] 76.9% | [6] 98.8% | [7] 110% | [8] 92.2%

Cc1ccc[n+](CCC(N)=O)c1
inactive: [1] 91.7% | [2] 110% | [3] 101% | [4] 96.7% | [5] 94.3% | [6] 115% | [7] 93.1% | [8] 91.1%

CCOC(=O)CSCCC#N
inactive: [1] 83.4% | [2] 87.2% | [3] 106% | [4] 100% | [5] 93.6% | [6] 95.2% | [7] 104% | [8] 105%
